# Legend:
# Test in all cases: DAPPL (digital affinity profiling via proximity ligation, sequencing); 10 mM Tris-HCl pH 7.5, 50 mM NaCl, 1 mM DTT, 4% glycerol, room temperature, 30 min; GST-TFs on glutathione beads, 16-mer random dsDNA library, 0.1% formaldehyde crosslink after washing; high values mean tight binding
# FEV = molecular target: T1, FEV (Homo sapiens, UniProt Q99581 1-238); conditions: protein: recombinant; tags: N-terminal GST; dsDNA, one strand shown
# T1 sequence: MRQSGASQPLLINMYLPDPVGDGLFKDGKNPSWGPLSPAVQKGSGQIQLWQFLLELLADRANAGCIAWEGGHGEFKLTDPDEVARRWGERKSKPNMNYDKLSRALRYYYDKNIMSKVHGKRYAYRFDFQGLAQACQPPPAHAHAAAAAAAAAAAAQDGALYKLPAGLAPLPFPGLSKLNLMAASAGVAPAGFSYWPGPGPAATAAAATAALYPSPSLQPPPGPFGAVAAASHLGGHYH
# Procedure, shortened: (§1)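 Human transcription factors fused to GST were expressed in yeast, captured on glutathione beads, given DNA barcodes and pooled with a GST-only negative control. Pools were incubated with 200 nmole of a 16-mer random double-stranded DNA library in Tris/NaCl/DTT/glycerol buffer at room temperature for 30 min. They were then washed, crosslinked with 0.1% formaldehyde, proximity-ligated (BsaI/T4 ligase, 1 h, 37 °C), PCR-amplified and sequenced on an Illumina NextSeq500. Binding signal is each 6-mer's read frequency for a factor divided by its frequency for the GST control.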
# ETV5 = ETV5 (Homo sapiens, UniProt P41161 1-510); conditions: protein: recombinant; tags: N-terminal GST; dsDNA, one strand shown
# Procedure, shortened: as §1
# HSF1 = HSF1 (Homo sapiens, UniProt Q00613 1-529); conditions: protein: recombinant; tags: N-terminal GST; chain copies: 3; dsDNA, one strand shown
# Procedure, shortened: as §1
# SPIC = molecular target: T2, SPIC (Homo sapiens, UniProt Q8N5J4 1-248); conditions: protein: recombinant; tags: N-terminal GST; dsDNA, one strand shown
# T2 sequence: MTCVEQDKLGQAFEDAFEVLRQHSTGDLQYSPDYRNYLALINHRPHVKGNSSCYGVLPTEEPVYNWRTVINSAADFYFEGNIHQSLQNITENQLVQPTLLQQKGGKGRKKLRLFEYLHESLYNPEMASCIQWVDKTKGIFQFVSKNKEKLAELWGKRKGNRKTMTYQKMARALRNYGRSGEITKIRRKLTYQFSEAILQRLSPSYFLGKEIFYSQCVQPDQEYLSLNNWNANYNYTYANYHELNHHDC
# Procedure, shortened: as §1
# ELF4 = ELF4 (Homo sapiens, UniProt Q99607 1-663); conditions: protein: recombinant; tags: N-terminal GST; dsDNA, one strand shown
# Procedure, shortened: as §1
# ELK4 = molecular target: T3, ELK4 (Homo sapiens, UniProt P28324-2 1-405); conditions: protein: recombinant; tags: N-terminal GST; dsDNA, one strand shown
# T3 sequence: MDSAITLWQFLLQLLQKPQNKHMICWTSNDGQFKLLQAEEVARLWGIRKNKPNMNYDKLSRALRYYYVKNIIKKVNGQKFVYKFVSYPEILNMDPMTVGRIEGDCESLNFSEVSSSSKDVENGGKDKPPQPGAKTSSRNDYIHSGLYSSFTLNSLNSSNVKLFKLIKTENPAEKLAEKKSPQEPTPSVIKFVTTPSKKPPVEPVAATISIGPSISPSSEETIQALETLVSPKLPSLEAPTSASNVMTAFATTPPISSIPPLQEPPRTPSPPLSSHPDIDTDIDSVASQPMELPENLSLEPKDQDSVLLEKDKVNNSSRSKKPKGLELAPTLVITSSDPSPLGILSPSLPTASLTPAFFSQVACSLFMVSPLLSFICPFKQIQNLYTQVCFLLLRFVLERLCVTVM
# Procedure, shortened: as §1
# ETV2 = molecular target: T4, ETV2 (Homo sapiens, UniProt O00321 1-342); conditions: protein: recombinant; tags: N-terminal GST; dsDNA, one strand shown
# T4 sequence: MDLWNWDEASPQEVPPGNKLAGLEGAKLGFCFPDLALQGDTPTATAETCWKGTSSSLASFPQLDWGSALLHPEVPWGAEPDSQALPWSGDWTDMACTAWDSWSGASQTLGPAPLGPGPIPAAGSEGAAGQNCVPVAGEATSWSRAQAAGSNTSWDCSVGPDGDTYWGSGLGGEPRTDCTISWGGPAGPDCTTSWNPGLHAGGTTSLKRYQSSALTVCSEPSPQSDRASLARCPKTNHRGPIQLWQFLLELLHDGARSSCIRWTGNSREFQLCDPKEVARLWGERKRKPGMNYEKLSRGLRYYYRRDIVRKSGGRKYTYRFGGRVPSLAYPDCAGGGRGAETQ
# Procedure, shortened: as §1
# ELF3 = molecular target: T5, ELF3 (Homo sapiens, UniProt P78545 1-371); conditions: protein: recombinant; tags: N-terminal GST; dsDNA, one strand shown
# T5 sequence: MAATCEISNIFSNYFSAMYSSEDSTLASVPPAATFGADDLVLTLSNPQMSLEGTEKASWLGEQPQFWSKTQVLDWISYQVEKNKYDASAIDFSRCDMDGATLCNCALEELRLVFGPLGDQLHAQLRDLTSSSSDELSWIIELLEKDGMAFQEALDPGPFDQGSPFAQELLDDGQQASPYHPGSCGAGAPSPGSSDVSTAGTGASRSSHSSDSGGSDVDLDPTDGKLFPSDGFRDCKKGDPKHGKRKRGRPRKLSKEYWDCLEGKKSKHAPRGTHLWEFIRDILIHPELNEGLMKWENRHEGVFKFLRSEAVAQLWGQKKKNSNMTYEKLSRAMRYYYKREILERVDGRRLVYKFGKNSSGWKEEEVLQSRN
# Procedure, shortened: as §1
# CRX = CRX (Homo sapiens, UniProt O43186 1-299); conditions: protein: recombinant; tags: N-terminal GST; dsDNA, one strand shown
# Procedure, shortened: as §1
# Chain of CRX (O43186 whole entry): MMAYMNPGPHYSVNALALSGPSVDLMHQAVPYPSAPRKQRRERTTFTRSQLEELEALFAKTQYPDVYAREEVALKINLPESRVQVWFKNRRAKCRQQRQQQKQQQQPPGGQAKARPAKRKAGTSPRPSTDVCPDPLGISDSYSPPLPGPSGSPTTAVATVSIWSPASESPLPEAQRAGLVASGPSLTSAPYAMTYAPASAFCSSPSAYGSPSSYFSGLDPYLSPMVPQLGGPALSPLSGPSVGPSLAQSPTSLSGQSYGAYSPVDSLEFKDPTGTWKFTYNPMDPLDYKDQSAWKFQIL
# Chain of ELF4 (Q99607 whole entry): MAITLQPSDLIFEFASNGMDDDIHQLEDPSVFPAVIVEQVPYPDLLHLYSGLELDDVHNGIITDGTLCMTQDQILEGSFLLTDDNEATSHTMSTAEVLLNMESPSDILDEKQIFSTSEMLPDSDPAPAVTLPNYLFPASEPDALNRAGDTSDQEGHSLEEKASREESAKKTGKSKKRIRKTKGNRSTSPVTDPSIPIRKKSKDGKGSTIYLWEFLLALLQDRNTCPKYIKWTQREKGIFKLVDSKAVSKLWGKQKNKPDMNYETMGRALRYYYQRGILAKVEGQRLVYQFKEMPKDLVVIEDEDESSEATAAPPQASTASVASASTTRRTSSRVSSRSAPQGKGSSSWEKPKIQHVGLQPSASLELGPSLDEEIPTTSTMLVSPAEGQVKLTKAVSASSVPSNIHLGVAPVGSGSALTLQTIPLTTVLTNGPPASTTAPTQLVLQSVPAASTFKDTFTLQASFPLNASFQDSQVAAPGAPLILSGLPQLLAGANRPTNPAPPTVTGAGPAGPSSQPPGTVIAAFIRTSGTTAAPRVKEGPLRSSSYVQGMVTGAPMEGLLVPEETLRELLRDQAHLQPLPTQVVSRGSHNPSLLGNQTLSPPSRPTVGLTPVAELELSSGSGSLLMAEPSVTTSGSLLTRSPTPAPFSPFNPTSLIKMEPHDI
# Chain of HSF1 (Q00613 whole entry): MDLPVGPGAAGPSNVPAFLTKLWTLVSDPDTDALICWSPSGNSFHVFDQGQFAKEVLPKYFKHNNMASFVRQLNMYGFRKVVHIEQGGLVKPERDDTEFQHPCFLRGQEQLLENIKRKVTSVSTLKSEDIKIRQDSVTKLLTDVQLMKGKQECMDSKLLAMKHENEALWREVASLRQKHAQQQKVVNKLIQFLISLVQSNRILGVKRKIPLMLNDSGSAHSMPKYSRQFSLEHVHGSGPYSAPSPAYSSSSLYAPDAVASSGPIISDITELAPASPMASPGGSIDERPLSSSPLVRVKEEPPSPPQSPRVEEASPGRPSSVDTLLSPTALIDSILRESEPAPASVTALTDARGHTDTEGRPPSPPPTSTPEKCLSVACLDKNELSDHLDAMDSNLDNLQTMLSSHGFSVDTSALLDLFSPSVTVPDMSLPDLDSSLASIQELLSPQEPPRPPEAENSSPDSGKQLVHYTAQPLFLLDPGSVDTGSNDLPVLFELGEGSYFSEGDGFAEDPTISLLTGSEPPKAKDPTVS
# Chain of ETV5 (P41161 whole entry): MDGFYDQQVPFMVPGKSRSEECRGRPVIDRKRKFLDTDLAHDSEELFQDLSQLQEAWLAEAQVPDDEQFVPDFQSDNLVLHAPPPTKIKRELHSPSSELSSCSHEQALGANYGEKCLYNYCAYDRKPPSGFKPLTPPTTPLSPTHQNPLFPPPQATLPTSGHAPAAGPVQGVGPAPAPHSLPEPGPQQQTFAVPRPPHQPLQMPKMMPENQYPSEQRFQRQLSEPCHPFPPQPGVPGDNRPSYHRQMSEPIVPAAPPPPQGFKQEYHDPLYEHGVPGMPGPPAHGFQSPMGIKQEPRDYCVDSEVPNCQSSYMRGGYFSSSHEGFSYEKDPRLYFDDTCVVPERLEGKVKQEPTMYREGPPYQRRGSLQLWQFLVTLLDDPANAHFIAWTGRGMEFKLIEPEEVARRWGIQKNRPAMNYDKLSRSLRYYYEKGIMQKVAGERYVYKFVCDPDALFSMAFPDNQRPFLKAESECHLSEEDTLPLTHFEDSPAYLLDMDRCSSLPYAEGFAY
sequence,measurement,setting,value
AATTTA,binding signal,FEV,"1.16 fold enrichment (6-mer frequency, TF over GST control)"
same,binding signal,ETV5,"1.27 fold enrichment (6-mer frequency, TF over GST control)"
same,binding signal,HSF1,"1.44 fold enrichment (6-mer frequency, TF over GST control)"
same,binding signal,SPIC,"1.21 fold enrichment (6-mer frequency, TF over GST control)"
same,binding signal,ELF4,"1.21 fold enrichment (6-mer frequency, TF over GST control)"
same,binding signal,ELK4,"1.22 fold enrichment (6-mer frequency, TF over GST control)"
same,binding signal,ETV2,"1.13 fold enrichment (6-mer frequency, TF over GST control)"
same,binding signal,ELF3,"1.36 fold enrichment (6-mer frequency, TF over GST control)"
same,binding signal,CRX,"1.59 fold enrichment (6-mer frequency, TF over GST control)"
